# A selection: hits, their analogues and other compounds. The true share with any hit is near 0.71%.
# H9c2 TAG inh – inhibitors of triacylglycerol accumulation. H9c2 cells, Nile Red lipid (TAG) fluorescence; cells loaded with 200 µM oleic acid. inhibition, % at 12.5 µM. 230,000 tested, 0.66% active. AID 651582;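 active means pattern-corrected inhibition of lipid staining of at least 50% with the nuclear-stain viability signal not falling by more than 50%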;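 further: 0% = DMSO wells and 100% = triacsin C control wells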
# MIN6 prolif-1 – induces beta-cell replication in MIN6 cells | MIN6 cells proliferation, ATPlite luminescence, 48 h; cells starved in 0.2% serum; 100% = growth in 10% serum | proliferation, % at 10 µM | 330,000 tested, 0.29% active;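 active means compounds whose signal lies at least 3.5 SD above the mean of all wells on their plate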;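 further: 0% = DMSO-treated cells in low-serum medium and 100% = 10% serum control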
# iPSC survival up – increases survival of single human iPS cells. survival enhancement, % at 20 µM. hiPSC single-cell survival, ATPlite luminescence; 100% = ROCK inhibitor wells, 0% = DMSO. AID 602274. 360,000 tested, 0.044% active; in the data active means survival enhancement above about 18%;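 further: cells exposed to compounds for 16 hours before the ATP read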
# MIN6 prolif-2 – confirmation of inducers of beta-cell replication in MIN6 cells; 920 tested, under 10 active; shares compounds with MIN6 prolif-1; MIN6 beta-cell proliferation, ATPlite luminescence, 48 h; cells kept in 0.2% serum; scaled between 0.2% and 10% serum; proliferation increase, % at 50 µM;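 active means proliferation increase above 40% at any of the four tested concentrations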
# Numbers without * were called inactive; x = no result shown.
SMILES,H9c2 TAG inh,MIN6 prolif-1,iPSC survival up,MIN6 prolif-2
N#CC(C#N)=C1NC2(CCCCC2)Cc2ccccc21,5,5.2*,0,6
CCOc1ccc(CCN2C(=S)N([C@@H](Cc3ccc(O)cc3)CN3CCC[C@@H]3CN3C(=S)NC[C@@H]3CC(C)C)C[C@@H]2Cc2ccc(O)cc2)cc1,x,x,-1,x
CCc1nc2c(OCCOc3ccc(F)cc3)cccn2c1N(C)C(=O)c1ccc(OC)cc1,2,x,0,x
COc1cc(C2C3=C(COC3=O)OC(C)(C)Oc3cc4c(cc32)OCO4)cc(OC)c1OC (stereo unspecified),27,x,4,x
COc1ccccc1[C@H]1C(c2ccccc2)=NN(c2ccccc2)[C@@H]1CO,2,x,2,x
CC(=O)N1CCOc2ccc(S(=O)(=O)NCCc3ccc(C)cc3)cc21,x,0,0,x
CCS(=O)(=O)c1ccc(Sc2nncn2C)c([N+](=O)[O-])c1,16,7.7*,-1,-6
CCOC(=O)[C@]12CCC=C1N(Cc1cccc3ccccc13)C(=O)[C@H](CC(=O)N1CCSCC1)C2,x,x,0,x
Cc1cc2nc(C)c(=O)n(C)c2cc1C,x,7.3*,0,2
NC(c1csc(Nc2ncccn2)n1)c1ccccc1Cl (stereo unspecified),-9,x,2,x
C=CCNc1nc(-c2ccccc2)c(C(=O)OCC)cc1C#N,4,5.3*,1,-6
CC(C)N1C/C(=C/c2cccnc2)C(=O)/C(=C/c2cccnc2)C1,x,x,13,x
CCOn1c(=O)c(-c2cc3ccccc3o2)[n+]([O-])c2ccccc21,0,6.8*,0,0
Cc1ccc(S(=O)(=O)N(C)C)cc1NC(=O)COC(=O)Cc1n[nH]c(=O)c2ccccc12,4,1,0,x
CCCCCc1cc(=O)oc2c(C(CCN3CCCC(C)C3)c3cc(OC)c(OC)c(OC)c3)c(OC)cc(OC)c12 (stereo unspecified),79,-9,-4,x
c1ccc2c(N3CCCC3)nc(-c3ccncc3)nc2c1,29,14*,6,-6
COCCNC(=O)c1ccc(C)cc1C,18,7.9*,3,1
CCCCC(=O)N(C)c1c(C)nc2ccc(C(=O)Nc3cccc(NS(C)(=O)=O)c3)cn12,7,x,4,x
Nc1ccc2nc(NC(=O)C3CCCCC3)sc2c1,10,-3,-1,x
OCCC1CN(Cc2c(F)cccc2Cl)CCN1C1CCCC1 (stereo unspecified),-9,8.1*,0,0
CCN(C(=O)CSc1ncccn1)c1c(N)n(Cc2ccccc2)c(=O)[nH]c1=O,5,16*,0,-2
CC(C)NC(=O)C1(C)Cc2c(-c3ccc(N(C)C)cc3)ccnc2O1 (stereo unspecified),-4,x,3,x
c1ccc(CNc2nc(NCC3CC3)nc3cc(-c4ccccc4)sc23)cc1,21,x,-1,x
O=C1c2ccccc2C(c2nnnn2-c2ccc3c(c2)OCCO3)N1Cc1cccs1 (stereo unspecified),x,x,2,x
COc1ccc2nc(SCC(C)=O)c(C#N)cc2c1,x,-5,-3,x
SMILES,H9c2 TAG inh,MIN6 prolif-1,iPSC survival up,MIN6 prolif-2
CC(=O)O[C@]1(C(C)=O)CCC2C3C=C(C)C4=CC(=O)CC[C@]4(C)C3CC[C@@]21C (stereo partly specified),x,1,-1,x
O=C(NCc1ccco1)C(c1cccs1)N(Cc1ccccc1)C(=O)Cn1nnc2ccccc21 (stereo unspecified),4,-1,0,x
CCC1(CC)Cc2ccccc2C(=C(C#N)C#N)N1,-15,-1,-2,x
CCC(CC)C(=O)N(C)c1c(C)nc2c(OCCC3CCCCC3)cccn12,27,x,4,x
COCC1CCCCN1C(=O)c1ccc(OC)c(OC2CCN(C(C)C)CC2)c1 (stereo unspecified),x,4.8*,0,-2
Cc1ccc2nc(N3CCN(c4cccc(C)c4C)CC3)c3nnnn3c2c1,-1,-4,1,x
CCCCCCCCC(c1nc2ccccc2[nH]1)N1CCN=C1c1cc2ccccc2[nH]1 (stereo unspecified),x,x,-4,x
COc1ccccc1NC(=O)C1CCCN(c2nc(C)cc(C)n2)C1 (stereo unspecified),-8,7.5*,-2,3
CC(=O)NCCc1nc2cc(NC(=O)COc3ccc(C)cc3)ccc2n1C,x,9.2*,1,0
CSc1cccc(NC(=O)CNC(=O)C2CCCCC2)c1,-9,11*,0,-1
CC(C)Cn1nc(NC(=O)c2ccco2)c2cc3ccccc3nc21,4,6.8*,1,-2
Cc1[nH]n(-c2nc(-c3ccccc3)cc(=O)[nH]2)c(=O)c1CCO,3,9.6*,-3,0
O=C1NC[C@H](CCCCN2C[C@H](Cc3ccccc3)N(CCc3ccc(O)cc3)C(=O)C2=O)N(CC2CCCCC2)C1=O,x,x,2,x
CC(C)[C@H](NC(=O)[C@@H]1Cc2c([nH]c3ccccc23)C2c3ccccc3C(=O)N21)C(=O)N1CCC[C@H]1C(=O)O (stereo partly specified),x,x,3,x
Fc1ccccc1Cc1noc(CN2CCC(OCc3cccnc3)CC2)n1,x,7.7*,0,-3
CC1(C(=O)NS(=O)(=O)c2ccc(Cl)s2)CCN1C(=O)C1CCCCC1 (stereo unspecified),1,x,-2,x
O=C(/C=C\c1ccccc1)Oc1cccc2cccnc12,1,-4,-2,x
O=C(Nc1ccc(-c2csc(Nc3ccccc3)n2)cc1)c1cc([N+](=O)[O-])cc(C(F)(F)F)c1,39,-8,3,x
CC(C)(C)OC(=O)N1C(=O)[C@](OC(=O)c2ccccc2)(c2ccc(F)cc2)c2ccccc21,x,x,0,x
COc1ccc(-c2nc3c(c(SCC(=O)N4CCCC4)n2)COC(C)(C)C3)cc1,24,11*,-1,-5
O=C(OCc1ccccc1)N1CCC2CC1c1cc(N3CCN(S(=O)(=O)c4cccc5ccccc45)CC3)ccc12 (stereo unspecified),x,x,-1,x
CCCS(=O)(=O)NC(=O)C1(C)CCCN(C(=O)COc2ccccc2)C1 (stereo unspecified),-10,x,4,x
CN1CCN(c2nc(-c3ccco3)cc(C(F)(F)F)n2)CC1,x,1,-2,x
CC(=O)C1=C(O)C(=O)N(Cc2ccccc2)C1c1ccc(Cl)cc1 (stereo unspecified),x,-1,0,x
COc1cc(C(=O)N2CC(=O)Nc3ccccc32)cc(OC)c1OC,25,x,0,x
SMILES,H9c2 TAG inh,MIN6 prolif-1,iPSC survival up,MIN6 prolif-2
Cc1ccc(NC(=O)c2ccccc2)cc1,12,-1,-2,x
CC#CC[N+](C)(C)CCCCCCCC,-25,-1,0,x
CN(C)S(=O)(=O)c1cccc(NC(=O)COC(=O)CCc2nc3ccccc3s2)c1,-5,6.7*,0,5
CCOC(=O)[C@]12CCC=C1N(Cc1ccc(Cl)cc1Cl)C(=O)[C@H](CC(=O)N1CCOCC1)C2,x,x,0,x
Cc1ccc(C(=O)NCC(=O)OCc2nc3ccsc3c(=O)[nH]2)cc1C,-1,x,-2,x
Fc1cccc(Nc2nc3ccccc3n3nnnc23)c1,14,13*,0,4
O=CNc1cc(-c2ccc(C(=O)NC3CC3)cc2)cn2c(-c3ccccc3)cnc12,14,x,-1,x
Cc1nn(-c2ccccc2)c(Cl)c1/C=N/NC(N)=O,4,-2,0,x
